# The list is not random: actives were taken first. Their share in the collection is about 3.5%.
# GPR151 activ = activates the human receptor GPR151 | Q8TDV0 | PathHunter beta-arrestin GPR151 cells, luminescence | activation, % at 11.2 µM | 650,000 tested, 1% active; in the data active = activation above about 4.9%
# Target sequence (Q8TDV0 whole entry, looked up): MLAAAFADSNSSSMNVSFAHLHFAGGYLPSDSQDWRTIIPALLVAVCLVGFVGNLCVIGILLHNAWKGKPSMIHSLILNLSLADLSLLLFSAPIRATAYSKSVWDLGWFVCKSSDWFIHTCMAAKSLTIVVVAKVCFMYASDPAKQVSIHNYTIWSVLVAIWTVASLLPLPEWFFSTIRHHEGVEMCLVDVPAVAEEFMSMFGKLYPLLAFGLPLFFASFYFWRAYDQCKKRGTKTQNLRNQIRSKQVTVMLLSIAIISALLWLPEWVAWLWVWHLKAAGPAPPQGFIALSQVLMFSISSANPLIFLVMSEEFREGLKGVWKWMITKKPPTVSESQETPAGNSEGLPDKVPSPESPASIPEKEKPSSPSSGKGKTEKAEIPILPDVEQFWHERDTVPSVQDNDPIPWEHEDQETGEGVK
# FBW7 activator = activators of human E3 ligase FBW7; Q969H0; AlphaScreen FBW7–phospho-cyclin E peptide binding, activator screen; normalized activity (activation), % at 26.1 µM; 650,000 tested, 0.13% active; AID 1259310; in the data active = normalized activity above about 1.9%;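 also: purified mutant Fbw7 with reduced substrate affinity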
# TEAD-YAP inh = TEAD-YAP interaction inhibition; HEK-TIYL cells, TEAD-Gal4/YAP UAS-luciferase luminescence; inhibition, % at 9.12 µM; 640,000 tested, 1.4% active; AID 1259422; in the data active = inhibition above about 32%
# MITF primary = human MITF inhibition, primary screen. AlphaScreen MITF homodimerization, bead proximity signal. inhibition, % at 2.6 µM. 650,000 tested, 0.91% active. AID 1259374; in the data active = inhibition above about 50%
# MITF confirm = confirmation of human MITF inhibitors | shares compounds with MITF primary | AlphaScreen MITF homodimerization, biotin/His-MITF beads | inhibition, % at 2.6 µM | 4,700 tested, 16% active | AID 1259372;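 active = inhibition above a cutoff derived from the DMSO control wells, cut at about 28% in these data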;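 also: inhibitors lower the bead chemiluminescence by keeping MITF from dimerizing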
# AlphaScreen DR = counter-screen: compounds optically interfering with AlphaScreen. shares compounds with MITF primary. AlphaScreen optical interference counterscreen, cell-free. IC50, µM. 480 tested, 6% active. AID 1259373; call rule not given here
# AlphaScreen intf2 = optically interferes with AlphaScreen signal | shares compounds with MITF primary | LysRS AlphaScreen counterscreen, signal interference, triplicate | inhibition, % at 2.6 µM | 4,700 tested, 7.6% active | AID 1259376;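 active = inhibition above a cutoff derived from the DMSO control wells, cut at about 30% in these data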
# A number is an active result; - = inactive; . = no result shown.
SMILES,GPR151 activ,FBW7 activator,TEAD-YAP inh,MITF primary,MITF confirm,AlphaScreen intf2,others
Cc1cc(C)c2nc3c(cc2c1)CN(Cc1ccco1)C(=O)CO3,-,-,-,-,.,.,
O=C1NC2(CCN(C(=O)Cc3ccc(F)cc3)CC2)Nc2ccccc21,-,-,-,-,.,.,
O=C(NC(=S)NNCCO)C12CC3CC(CC(C3)C1)C2,-,-,-,-,.,.,
COc1ccc(CN2CCN(Cc3ccc(Br)cc3)CC2)cc1OC,-,-,-,74,-,-,
COc1cc(CN(C)CCN(C)C)cc(OC)c1,-,-,-,63.7,-,-,
O=C(NCCCN1CCN(c2ccccc2)CC1)c1ccccc1,-,-,-,-,.,.,
C(=C\c1ncc2ccccn12)/c1ccccc1,-,-,-,56,-,-,
COc1cccc(CN2CCC(N3CCN(c4ccccc4F)CC3)CC2)c1,-,-,-,73,-,-,
O=c1[nH]c2ncc(-c3ccoc3)nc2n1CC1CC1,-,-,-,-,.,.,
COc1cc(OC)c(OC)cc1CN1CCN(C(=O)c2cccnc2)CC1,-,-,-,68,-,-,
CC(=O)Nc1ccc(CNC2CCN(Cc3ccccc3)CC2)cc1,-,-,-,79,-,-,
COc1ccc(C(C)=O)cc1CSc1nc(NC2CCCCC2)c2ccccc2n1,-,-,-,80.3,-,-,
Cc1ccc(NC(=O)c2cc3c(n(-c4ccc(C)cc4)c2=O)CCCC3=O)cc1,-,-,-,-,.,.,
c1ccc(-c2ccc(-c3ccccn3)nn2)nc1,-,-,44,86,99,101,
CCN1CCN(CC(=O)c2ccc(OC(F)F)cc2)CC1,-,-,-,78,-,-,
CC(=O)c1ccc(NC(=O)CSc2nnc3[nH]c(=O)c(C)c(C)n23)cc1,-,-,-,56,-,-,
N#Cc1cc2cc3c(cc2nc1SCC(=O)N1CCCCC1)OCCO3,-,-,-,-,.,.,
CCOc1ccccc1OCCN1CCN(Cc2ccccc2)CC1,-,-,-,64,-,-,
O=C(O)CC1S/C(=N/N=C2\CSC(=O)N2)NC1=O (stereo unspecified),-,-,-,92,84,100,
CC(C)C(=O)N1CCN(CC(O)COc2ccccc2C(C)C)CC1 (stereo unspecified),-,-,-,51.9,-,-,
CC1CC(C)(C)Cc2c1sc(NC(=O)c1ccco1)c2C#N (stereo unspecified),-,-,-,84,-,-,
COc1ccc(C2C(C#N)=C(N)Oc3c2c(C)nn3-c2ccccc2)cc1OC (stereo unspecified),-,-,-,-,.,.,
Cc1ccc(NC(=O)CC(NC2CCCC2)C(=O)O)cc1Cl (stereo unspecified),-,-,-,-,.,.,
C/C(=N\Nc1ccc(S(=O)(=O)O)cc1)c1cccc(Br)c1,-,-,-,56,38,-,AlphaScreen DR=-
CC(C)CCNC(=O)C(=O)NCC1OCCCN1S(=O)(=O)c1ccc(F)cc1 (stereo unspecified),-,-,-,67,-,-,
SMILES,GPR151 activ,FBW7 activator,TEAD-YAP inh,MITF primary,MITF confirm,AlphaScreen intf2,others
CC(=O)Nc1ccccc1NC(=O)COc1ccccc1,-,-,-,-,.,.,
CN1CCC(=C2c3ccccc3Sc3ccccc32)CC1,-,-,-,-,.,.,
C=CCc1cc(Cl)ccc1OCCCN1CCOCC1,-,-,-,71,-,-,
CCOC(=O)N1CCN(C(=O)C2CCN(Cc3ccc(Cl)cc3)CC2)CC1,-,-,-,54,-,-,
CC(C)c1cc(C(=O)N2C[C@H](C)N(Cc3ccco3)C[C@@H]2C)on1,-,-,-,-,.,.,
N#Cc1c2nc3ccccc3cc2c(=O)n2c1sc1ccccc12,-,-,-,-,.,.,
Cc1ccc(NC(=O)CSC(C)C(=O)O)cc1 (stereo unspecified),-,-,-,-,.,.,
CCn1c2ccccc2c2cc(CN3CCN(Cc4ccc(C(F)(F)F)cc4)CC3)ccc21,-,-,-,54,-,-,
O=C(NCc1ccco1)c1cc(Br)ccc1Cl,-,-,-,-,.,.,
COc1ccc(-c2cn3c4c(=O)n(C)c(=O)n(C)c4nc3n2CC(O)c2ccccc2)cc1 (stereo unspecified),-,-,-,-,.,.,
N#C/C(=C\c1ccc(-c2ccccc2C(=O)O)o1)C(=O)NCc1ccco1,-,-,-,76,64,-,AlphaScreen DR=-
O=C(O)CNC(=O)CC1S/C(=N/N=C2\CSC(=O)N2)NC1=O (stereo unspecified),-,-,-,88,80,100,
